Data published in the supplement of paper PMC11732987, “Enantioselective OTUD7B fragment discovery through chemoproteomics screening and high-throughput optimisation” (Communications Chemistry, 2025).
A number with no mark means an inactive call.

How the values were obtained:
Test in all cases: log2 ratio of Biotin-Ahx-Ub-VS probe labelling (fragment/DMSO); higher = less target engagement (more negative = stronger competition), active = hit call of the paper (q ≤ 0.05, log2 ratio ≤ -1)
Conditions in all cases: compound concentration: 200 uM; treatment time: 3 h
USP19 = target: T1, USP19 (UniProt O94966)
T1 sequence (whole entry): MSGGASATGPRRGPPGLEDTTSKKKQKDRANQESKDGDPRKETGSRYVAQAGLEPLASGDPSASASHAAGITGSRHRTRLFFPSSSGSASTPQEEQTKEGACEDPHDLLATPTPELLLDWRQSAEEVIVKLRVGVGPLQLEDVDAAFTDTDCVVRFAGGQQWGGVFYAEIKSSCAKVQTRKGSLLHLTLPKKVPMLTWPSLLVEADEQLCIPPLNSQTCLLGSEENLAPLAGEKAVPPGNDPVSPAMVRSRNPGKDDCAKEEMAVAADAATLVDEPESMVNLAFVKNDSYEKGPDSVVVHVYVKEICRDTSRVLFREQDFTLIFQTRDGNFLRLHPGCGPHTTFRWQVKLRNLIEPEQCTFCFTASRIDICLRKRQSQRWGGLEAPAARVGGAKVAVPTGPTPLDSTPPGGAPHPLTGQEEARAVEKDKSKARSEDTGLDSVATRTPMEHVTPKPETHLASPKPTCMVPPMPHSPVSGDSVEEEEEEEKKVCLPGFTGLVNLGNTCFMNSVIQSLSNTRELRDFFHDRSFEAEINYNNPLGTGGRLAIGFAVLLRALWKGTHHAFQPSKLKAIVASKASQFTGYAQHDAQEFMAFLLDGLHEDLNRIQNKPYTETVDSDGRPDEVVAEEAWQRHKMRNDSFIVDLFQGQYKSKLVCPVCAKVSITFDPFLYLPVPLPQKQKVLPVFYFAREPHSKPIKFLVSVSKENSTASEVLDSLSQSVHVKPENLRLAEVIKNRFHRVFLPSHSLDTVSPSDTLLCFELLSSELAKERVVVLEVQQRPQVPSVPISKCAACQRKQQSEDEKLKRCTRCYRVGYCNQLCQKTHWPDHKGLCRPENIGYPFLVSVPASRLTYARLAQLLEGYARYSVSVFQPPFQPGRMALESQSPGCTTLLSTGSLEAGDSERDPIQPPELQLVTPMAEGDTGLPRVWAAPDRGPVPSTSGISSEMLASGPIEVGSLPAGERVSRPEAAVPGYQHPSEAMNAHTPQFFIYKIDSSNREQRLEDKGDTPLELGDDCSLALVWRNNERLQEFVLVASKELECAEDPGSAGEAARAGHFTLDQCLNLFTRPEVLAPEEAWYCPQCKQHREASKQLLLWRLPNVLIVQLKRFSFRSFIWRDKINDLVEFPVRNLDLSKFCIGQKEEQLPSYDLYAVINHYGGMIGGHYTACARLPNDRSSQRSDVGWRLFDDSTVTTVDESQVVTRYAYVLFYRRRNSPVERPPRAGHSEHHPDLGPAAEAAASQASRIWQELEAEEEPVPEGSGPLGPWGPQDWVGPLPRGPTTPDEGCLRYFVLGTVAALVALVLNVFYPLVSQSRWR
Summary of the method: (§1)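 Labelling with Biotin-Ahx-Ub-VS (0.5 µM final, 1 h) followed a 3 h triplicate treatment of HEK293T lysate (495 µg per sample, Tris/CHAPS/IGEPAL buffer with protease inhibitors) with fragment at 200 µM or vehicle. Labelled DUBs were NeutrAvidin-enriched, digested with LysC and trypsin, and run by diaPASEF LC-MS/MS. The values, average log2 fragment/vehicle ratios by unpaired t-test, come from global-median-normalised Spectronaut label-free quantities. Proteins with ≥2 unique peptides were used.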

USP24 = USP24 (UniProt Q9UPU5)
Summary of the method: as §1

USP25 = target: T2, USP25 (UniProt Q9UHP3)
T2 sequence (whole entry): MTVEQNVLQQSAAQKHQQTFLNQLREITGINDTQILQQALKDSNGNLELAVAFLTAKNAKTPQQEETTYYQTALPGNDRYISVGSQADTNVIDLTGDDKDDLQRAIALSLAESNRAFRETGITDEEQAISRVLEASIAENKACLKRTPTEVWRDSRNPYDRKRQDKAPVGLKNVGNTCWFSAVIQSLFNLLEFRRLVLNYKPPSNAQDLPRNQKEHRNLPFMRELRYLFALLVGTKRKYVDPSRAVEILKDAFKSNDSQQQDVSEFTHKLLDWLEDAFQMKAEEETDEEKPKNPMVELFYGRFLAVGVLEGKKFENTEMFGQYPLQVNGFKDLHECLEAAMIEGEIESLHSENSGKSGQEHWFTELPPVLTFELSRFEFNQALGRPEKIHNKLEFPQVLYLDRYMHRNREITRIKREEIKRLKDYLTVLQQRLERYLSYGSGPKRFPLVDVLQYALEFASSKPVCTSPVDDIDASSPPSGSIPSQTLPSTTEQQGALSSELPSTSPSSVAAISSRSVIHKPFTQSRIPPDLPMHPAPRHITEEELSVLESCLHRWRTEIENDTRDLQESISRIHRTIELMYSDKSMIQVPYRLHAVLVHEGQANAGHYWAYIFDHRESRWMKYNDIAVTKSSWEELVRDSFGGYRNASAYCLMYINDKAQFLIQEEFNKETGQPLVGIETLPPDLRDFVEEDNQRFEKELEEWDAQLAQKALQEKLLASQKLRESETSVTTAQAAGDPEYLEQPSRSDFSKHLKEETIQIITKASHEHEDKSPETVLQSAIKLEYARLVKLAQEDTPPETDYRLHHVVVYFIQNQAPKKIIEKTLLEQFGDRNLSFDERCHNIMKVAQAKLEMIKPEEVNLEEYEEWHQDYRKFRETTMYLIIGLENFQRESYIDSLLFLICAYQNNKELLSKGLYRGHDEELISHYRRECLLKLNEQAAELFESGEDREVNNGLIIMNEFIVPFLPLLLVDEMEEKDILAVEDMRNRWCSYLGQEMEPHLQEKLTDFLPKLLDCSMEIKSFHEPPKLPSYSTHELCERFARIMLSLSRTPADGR
Summary of the method: as §1

USP28 = target: T3, USP28 (UniProt Q96RU2)
T3 sequence (whole entry): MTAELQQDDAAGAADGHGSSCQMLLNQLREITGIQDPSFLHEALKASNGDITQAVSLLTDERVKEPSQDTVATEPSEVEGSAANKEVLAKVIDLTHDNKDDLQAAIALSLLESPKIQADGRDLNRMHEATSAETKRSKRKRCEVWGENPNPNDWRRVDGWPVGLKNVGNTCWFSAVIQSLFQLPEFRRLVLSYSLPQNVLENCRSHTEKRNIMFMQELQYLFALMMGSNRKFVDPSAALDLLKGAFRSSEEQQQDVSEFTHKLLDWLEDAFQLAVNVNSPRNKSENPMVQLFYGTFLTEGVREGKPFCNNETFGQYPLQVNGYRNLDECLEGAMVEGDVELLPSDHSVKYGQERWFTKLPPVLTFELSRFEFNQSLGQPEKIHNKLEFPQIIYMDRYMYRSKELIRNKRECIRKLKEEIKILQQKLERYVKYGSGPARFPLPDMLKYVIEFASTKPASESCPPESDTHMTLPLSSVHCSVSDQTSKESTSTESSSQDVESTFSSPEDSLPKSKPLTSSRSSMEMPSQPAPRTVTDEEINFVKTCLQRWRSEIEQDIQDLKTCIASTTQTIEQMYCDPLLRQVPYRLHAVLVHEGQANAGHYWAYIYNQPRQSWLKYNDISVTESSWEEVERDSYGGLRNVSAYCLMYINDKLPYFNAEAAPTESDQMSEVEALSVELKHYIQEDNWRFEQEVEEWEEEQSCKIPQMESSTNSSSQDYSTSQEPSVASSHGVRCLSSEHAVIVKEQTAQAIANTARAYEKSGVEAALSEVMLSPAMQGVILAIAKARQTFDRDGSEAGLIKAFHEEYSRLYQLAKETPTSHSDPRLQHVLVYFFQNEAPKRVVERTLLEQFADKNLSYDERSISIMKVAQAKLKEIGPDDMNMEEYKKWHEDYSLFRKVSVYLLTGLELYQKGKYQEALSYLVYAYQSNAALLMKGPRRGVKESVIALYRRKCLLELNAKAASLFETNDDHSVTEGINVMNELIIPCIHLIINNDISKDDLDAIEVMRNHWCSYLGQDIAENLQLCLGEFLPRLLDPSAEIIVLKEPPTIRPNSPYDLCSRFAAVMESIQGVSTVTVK
Summary of the method: as §1

USP24, sequence (Q9UPU5 whole entry): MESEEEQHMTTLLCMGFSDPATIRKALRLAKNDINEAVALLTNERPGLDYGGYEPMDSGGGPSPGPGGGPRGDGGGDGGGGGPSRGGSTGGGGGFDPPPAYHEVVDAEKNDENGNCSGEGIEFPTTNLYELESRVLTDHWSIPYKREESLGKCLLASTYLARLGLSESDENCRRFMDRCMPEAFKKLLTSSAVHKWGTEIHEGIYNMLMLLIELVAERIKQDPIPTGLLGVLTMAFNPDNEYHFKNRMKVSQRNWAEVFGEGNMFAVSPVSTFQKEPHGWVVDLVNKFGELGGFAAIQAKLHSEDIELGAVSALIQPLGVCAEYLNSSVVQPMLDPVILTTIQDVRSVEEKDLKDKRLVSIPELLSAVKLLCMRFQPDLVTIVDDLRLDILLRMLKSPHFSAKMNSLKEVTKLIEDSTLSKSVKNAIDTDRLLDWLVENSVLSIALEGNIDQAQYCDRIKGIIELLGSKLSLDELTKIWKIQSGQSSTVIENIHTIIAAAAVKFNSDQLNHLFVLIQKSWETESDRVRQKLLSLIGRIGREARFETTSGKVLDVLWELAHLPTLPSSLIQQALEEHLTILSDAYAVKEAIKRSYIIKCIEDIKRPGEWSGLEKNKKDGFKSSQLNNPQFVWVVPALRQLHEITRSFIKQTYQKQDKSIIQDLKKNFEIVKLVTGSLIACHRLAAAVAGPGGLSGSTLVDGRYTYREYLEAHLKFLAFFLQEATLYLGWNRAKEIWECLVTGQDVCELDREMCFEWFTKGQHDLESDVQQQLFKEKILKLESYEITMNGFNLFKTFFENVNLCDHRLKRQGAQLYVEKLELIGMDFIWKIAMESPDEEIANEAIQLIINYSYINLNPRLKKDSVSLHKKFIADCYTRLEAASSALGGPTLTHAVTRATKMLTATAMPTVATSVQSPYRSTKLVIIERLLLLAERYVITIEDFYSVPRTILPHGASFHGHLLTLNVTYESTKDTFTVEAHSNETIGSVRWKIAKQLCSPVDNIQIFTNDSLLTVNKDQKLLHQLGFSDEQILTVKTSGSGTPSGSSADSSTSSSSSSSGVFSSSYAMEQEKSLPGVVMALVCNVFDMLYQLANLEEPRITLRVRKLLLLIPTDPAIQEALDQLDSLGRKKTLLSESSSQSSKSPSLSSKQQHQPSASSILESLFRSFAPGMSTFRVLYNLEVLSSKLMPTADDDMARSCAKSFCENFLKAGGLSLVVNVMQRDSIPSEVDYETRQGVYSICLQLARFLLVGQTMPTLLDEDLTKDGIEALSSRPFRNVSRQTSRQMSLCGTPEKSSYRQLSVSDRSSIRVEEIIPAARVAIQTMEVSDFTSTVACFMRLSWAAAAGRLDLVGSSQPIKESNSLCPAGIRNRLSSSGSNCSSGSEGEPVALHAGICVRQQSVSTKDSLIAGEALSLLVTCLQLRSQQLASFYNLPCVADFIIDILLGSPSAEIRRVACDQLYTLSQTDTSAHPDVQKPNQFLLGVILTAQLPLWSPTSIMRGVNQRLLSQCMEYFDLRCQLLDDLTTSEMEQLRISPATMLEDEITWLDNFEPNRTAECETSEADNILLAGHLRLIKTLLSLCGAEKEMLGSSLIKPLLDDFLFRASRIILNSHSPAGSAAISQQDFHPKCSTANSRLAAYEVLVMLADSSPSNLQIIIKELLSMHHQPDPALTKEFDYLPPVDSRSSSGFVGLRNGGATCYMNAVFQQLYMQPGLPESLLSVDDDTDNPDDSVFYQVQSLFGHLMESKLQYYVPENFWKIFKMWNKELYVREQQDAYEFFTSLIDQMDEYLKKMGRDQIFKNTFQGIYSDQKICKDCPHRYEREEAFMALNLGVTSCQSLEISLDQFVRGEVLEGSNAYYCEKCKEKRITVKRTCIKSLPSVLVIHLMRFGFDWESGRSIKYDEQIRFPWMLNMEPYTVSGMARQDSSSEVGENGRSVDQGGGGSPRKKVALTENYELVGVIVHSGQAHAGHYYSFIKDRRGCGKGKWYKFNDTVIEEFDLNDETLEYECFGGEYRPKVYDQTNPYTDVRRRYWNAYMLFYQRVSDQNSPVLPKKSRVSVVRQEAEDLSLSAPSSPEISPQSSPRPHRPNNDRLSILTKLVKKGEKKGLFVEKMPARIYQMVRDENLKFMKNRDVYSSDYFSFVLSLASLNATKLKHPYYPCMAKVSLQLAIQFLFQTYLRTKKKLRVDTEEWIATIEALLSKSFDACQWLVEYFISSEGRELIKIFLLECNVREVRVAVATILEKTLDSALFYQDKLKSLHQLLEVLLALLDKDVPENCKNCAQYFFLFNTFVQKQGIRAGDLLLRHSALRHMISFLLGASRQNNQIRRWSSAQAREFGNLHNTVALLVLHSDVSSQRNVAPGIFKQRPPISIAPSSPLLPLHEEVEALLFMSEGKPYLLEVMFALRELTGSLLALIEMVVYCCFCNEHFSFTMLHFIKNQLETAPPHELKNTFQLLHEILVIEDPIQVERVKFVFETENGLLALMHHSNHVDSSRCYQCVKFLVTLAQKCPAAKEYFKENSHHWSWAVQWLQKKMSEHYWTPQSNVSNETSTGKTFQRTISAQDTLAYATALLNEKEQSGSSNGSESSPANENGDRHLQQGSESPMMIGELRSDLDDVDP

## Cc1ccc(C)c(NC(=O)CCl)c1
USP19
  log2 ratio of Biotin-Ahx-Ub-VS probe labelling: -0.203
USP24
  log2 ratio of Biotin-Ahx-Ub-VS probe labelling: -0.729
USP25
  log2 ratio of Biotin-Ahx-Ub-VS probe labelling: -1.41 (active)
USP28
  log2 ratio of Biotin-Ahx-Ub-VS probe labelling: -1.56 (active)
